Hits are enriched below; roughly 10% of the tested compounds scored in any of these assays.
Six1-Eya2 inh = blocks human Six1 binding to Eya2; AlphaScreen GST-Six1/His-Eya2 binding, biochemical; active compounds read low; activity change, % (concentration not given with the values); 360,000 tested, 0.56% active; AID 651725; in the data active means activity change below about -65%; inconclusive means mostly about -30% to -63%; further: on the % scale 0 is the no-effect control and ±100 the full control effect
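Compounds are tested against tagged Six1 and Eya2 proteins bridged by glutathione donor and nickel acceptor beads; after a one-hour incubation at 37 °C without light, AlphaScreen emission is recorded.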
HP1b chromo inh = blocks HP1-beta chromodomain binding to methylated histone tails | 390,000 tested, 0.56% active | AlphaScreen HP1-beta / biotin-H3K9me3 peptide binding | Potency, µM (doses to about 114 µM), for the others: at the top dose activity change, negative = inhibition, usual class: inhibitors | P83916; further: potency means the concentration at half of the fitted maximal effect; nearly all actives have a fitted effect of over 70% in size
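Compound inhibition of the preformed complex between 50 nM HP1-beta and 50 nM biotinylated H3K9me3 peptide was read by AlphaScreen. Buffer was PBS pH 7.4 with 0.01% Tween-20. Incubations ran 30 min at room temperature, with 10 ug/mL donor/acceptor beads.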
BAZ2B block = inhibitors of human BAZ2B bromodomain; AlphaScreen BAZ2B-H3K14Ac peptide displacement; Potency, µM (titrated, usually from 114 µM), without a hit: at the top dose activity change, negative = inhibition, hits mostly inhibitors; 360,000 tested, 4.4% active; further: potency means the concentration at half of the fitted maximal effect; on the % scale 0 is the no-effect control and ±100 the full control effect; nearly all actives have a fitted effect of over 60% in size
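Complex of BAZ2B and biotin-H3K14Ac (50 nM apiece) forms over 30 min at RT, then faces library compounds up to 110 uM for another 30 min; AlphaScreen beads added, 20 min dark incubation, luminescence read.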
JMJD2A Tudor inh = inhibitors of human JMJD2A Tudor domain; AlphaScreen JMJD2A-Tudor / H3K4me3 peptide binding; AID 504339; 390,000 tested, 4.4% active; Potency, µM (top dose mostly 114 µM), inactives show top-dose activity change, negative = inhibition, hits mostly inhibitors; further: potency means the concentration at half of the fitted maximal effect; on the % scale 0 is the no-effect control and ±100 the full control effect; nearly all actives have a fitted effect of over 50% in size
G9a inh = inhibitors of human histone lysine methyltransferase G9a | Potency, µM (series often up to 102 µM), without a hit: at the highest dose activity, negative = inhibition, hits mostly inhibitors | AID 504332 | G9a H3K9 monomethylation, AlphaScreen, 2 h | 350,000 tested, 8.8% active; further: potency means the concentration at half of the fitted maximal effect; on the % scale 0 is the no-effect control and ±100 the full control effect; nearly all actives have a fitted effect of over 75% in size
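Using a bead-based AlphaScreen, monomethylated H3K9 product from 2 h room-temperature reactions (G9a 20 nM, peptide 500 nM, SAM 20 uM) was detected with 0.5 ug/mL rabbit anti-H3K9me1 antibody.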
CtBP-E1A blk = CtBP/E1A binding inhibition; AlphaScreen GST-E1A/His-CtBP binding, 1536-well; active compounds read low; activity change, % (test concentration not listed); 340,000 tested, 0.49% active; in the data active means activity change below about -65%; inconclusive means mostly about -30% to -63%; further: on the % scale 0 is the no-effect control and ±100 the full control effect
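Steps: dispense buffer (Tris pH 8.0, NaCl 300 mM, TCEP 1 mM, BSA, Tween 20); add 5X protein mix (GST-E1A, His-CtBP, 125 nM each); pin 23 nL compound; 2 h at 37 °C, dark; add 5X beads (50 ug/mL); 1 h; read.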
Starred values were filed as active, the others as inactive; ? = inconclusive; nt = not tested or not shown; ! = a repeat was not active; [ ] = another dose, or the depositor's remark. Unless noted, the call rests on the fitted dose curve; in most records, active means well fitted inhibition curve with a large enough effect; inconclusive means small, poorly fitted or top-dose-only effect; inactive means no such curve, though single readings can be large or run the other way.

SMILES | Six1-Eya2 inh | HP1b chromo inh | BAZ2B block | JMJD2A Tudor inh | G9a inh | CtBP-E1A blk
CC(Nc1ccc(S(=O)(=O)N2CCN(C)CC2)cc1[N+](=O)[O-])c1ccccc1 (stereo not drawn) | -26 | -28% | ? | ? | 40µM* | -17
COc1ccc(Cc2n[nH]c(=S)n2N)cc1OC | 1 | ? | ? | 7.9µM* | 3.2µM* | 8
Cc1cc2cc3c(cc2nc1SCc1ccc(C(=O)O)cc1)OCCO3 | -8 | 19% | ? | -33% | 50µM* | 3
COc1ccc(N=C2SC(C(N)=O)CC(=O)N2Cc2ccc3c(c2)OCO3)cc1 (stereo not drawn) | -9 | 9% | 79µM* | 79µM* | -4% | nt
COc1ccccc1-c1nc(N)n[nH]1 | 3 | 50% | 1% | -3% | nt | 5
O=C(NCc1ccc2c(c1)OCO2)C(=O)NC1CCCCC1 | 2 | ? | -3% | 50µM* | ? | 2
O=C(NC(=S)Nc1ccccc1)C1CCCCC1 | 2 | 36% | -12% | -14% | nt | 7
COc1ccc(C2=NS(=O)(=O)N(C)C(C(=O)Nc3ccc4c(c3)OCO4)=C2)cc1OC | -20 | -7% | ? | ? | 35µM* | -27
O=C(COc1ccccc1)Nc1nnc(-c2ccc(Cl)s2)o1 | -12 | 46% | ? | 89µM* | 14% | -20
Cc1ccc(S(=O)(=O)N(Cc2n[nH]c(=S)n2-c2ccccc2)c2ccccc2)cc1 | 3 | 24% | ? | -28% | nt | 1
O=C(CCCc1ccccc1)NC1CC(=O)N(c2ccc(F)cc2)C1 (stereo not drawn) | nt | 18% | 0% | -4% | 12%[59 µM] | nt
CCN(CC(=O)Nc1ccccc1C(F)(F)F)C(=O)C1CCC1 | 8 | 25% | -4% | -9% | 7%[59 µM] | 6
CCOc1ccc(C2N3CC4(C(C)C)CN2CC(C(C)C)(C3)C4=O)cc1OC (stereo not drawn) | nt | 22% | -16% | -24% | -8%[59 µM] | nt
Cc1cccc(C)c1NC(=O)c1nc(SC(C)C)ncc1Cl | nt | 21% | 3% | -14% | 6%[59 µM] | nt
COc1ccc(/C=N/n2c(-c3cc(C)[nH]n3)n[nH]c2=S)cc1 | 0 | ? | -27% | 3.5µM* | 2.2µM* | 0
O=[N+]([O-])c1ccc(/C=N/Nc2ccc3ccccc3c2)o1 | ? | ? | 8.9µM* | 7.1µM* | 10µM* | ?
CCCCC(=O)Nc1ccc(NCc2ccc(C)s2)cc1 | -11 | -1% | -35% | ? | 50µM* | nt
CC(=O)N/C(=C/c1ccccc1)C(=O)N1CCCCC1 | -3 | 19% | -1% | -10% | 50µM* | 21
CCCN1CNc2c(c(=O)[nH]c(=S)n2CCc2cccc(OC)c2OC)C1 | nt | 33% | nt | -8% | nt | nt
O=C(Cn1c(=O)n(Cc2ccc3c(c2)OCO3)c(=O)c2oc3ccccc3c21)Nc1ccccc1 | nt | 3% | -36% | -19% | -5%[59 µM] | nt
Cc1ccc2onc(CNC(=O)N(C)Cc3ccccc3)c2c1 | nt | 28% | -18% | 0% | 0%[59 µM] | nt
Cc1ccc(Cn2c(C(C)Nc3nc(-c4ccc(C)cc4)cs3)nc3cc(Cl)c(Cl)cc32)cc1 (stereo not drawn) | -4 | 45µM* | 40µM* | ? | 28µM* | 0
Cc1cc(C)cc(NC(=O)CSCc2cc(=O)c3ccc(C)c(C)c3[nH]2)c1 | nt | 22%[57 µM] | -1% | 3% | 6%[59 µM] | nt
Cc1cccc(NC(=O)CSc2nc3ccccc3c3nc(CCn4cncc4C)nn23)c1 | nt | 28% | -34% | ? | ? | nt
CCOC(=O)C1CCN(C(=O)C2COc3ccccc3C2)CC1 (stereo not drawn) | nt | 11%[57 µM] | 1% | -8% | -3%[59 µM] | nt
SMILES | Six1-Eya2 inh | HP1b chromo inh | BAZ2B block | JMJD2A Tudor inh | G9a inh | CtBP-E1A blk
COc1ccccc1OCC(=O)Nc1cc(S(=O)(=O)N2CCCCC2)ccc1N1CCCCC1 | -11 | -3% | 79µM* | ? | 8.9µM* | -10
Cc1ccc(Cl)cc1NC1=C/C(=N\S(=O)(=O)c2cccs2)c2ccccc2C1=O | -74*! | 4µM*! | 10µM* | 2.8µM* | 8.9µM* | -78*
CCCOc1ccccc1C(=O)N1CCCCC1CCN1CCCCC1 (stereo not drawn) | nt | 35% | -2% | -9% | 6%[59 µM] | nt
Cc1cc(=O)oc(C)c1C(=O)N[C@@H](Cc1ccccc1)C(=O)O | 15 | 38% | -2% | -6% | -45% | nt
O=C(O)CN1CCN(Cc2ccccc2Cl)C1=O | 3 | 12% | 3% | -28% | 8% | 5
COc1ccccc1N1CCN(C(=O)C2CCN(S(=O)(=O)c3cn(C)cn3)CC2)CC1 | nt | 48% | 2% | 8% | -4%[12.7 µM] | nt
Cc1ccc(NC(=O)/C(C#N)=C(\N)C(Cl)(Cl)Cl)nc1 | ? | 16% | 56µM* | -8%[57.1 µM] | ? | -16
CC(C)Cn1c(=O)c2ccccc2n2c(CCC(=O)NCc3ccccc3Cl)nnc12 | nt | 45% | -3% | 7% | -1%[59 µM] | nt
COc1cc(NC(=O)COC(=O)CCc2nc3ccccc3c(=O)[nH]2)cc(OC)c1 | -11 | 35% | nt | -8% | nt | 1
N#C/C(=C/c1ccc(N2CCCCCC2)o1)c1ccc(F)cc1 | 1 | -29% | nt | -34%[57.1 µM] | nt | 1
O=C(Nc1ccc(F)cc1)c1ccc2ncsc2c1 | 5 | 45% | -2% | -2% | 35µM* | nt
CN(C)CCN(C(=O)c1ccc(Br)s1)c1nc2cc3c(cc2s1)OCCO3 | 3 | 27% | nt | -26% | ? | -3
COc1ccc(NC(=O)CSc2nnnn2-c2ccccc2F)cc1 | 5 | 20% | -9% | -11% | ? | -7
